Inconclusive results are not listed. Calls of active or inactive are those of the source. Unless noted, the call rests on the fitted dose curve; in most records, active means well fitted curve in the direction sought with a large enough effect in the repeat runs; inconclusive means weak or mixed curves; inactive means no such curve, though single readings can be large; an effect the other way counts as inactive or inconclusive.
Experiments:
[1] = qHTS assay to identify small molecule agonists of the RXR signaling pathway - cell viability counter screen (AID 1159529); further: nearly all actives have a fitted effect of over 50% in size; further: potency means the concentration at half of the fitted maximal effect;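 on activity change, negative = cytotoxicity: HEK 293T cells carrying an RXR-alpha UAS beta-lactamase reporter; series mostly up to about 77 µM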
Procedure, shortened: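 Tox21 10K compounds were tested for cytotoxicity against GeneBLAzer RXR-alpha HEK 293T cells grown in 2% charcoal-stripped FBS. Exposure lasted 16 hr at 37 C, 5% CO2; viability read by CellTiter-Glo luminescence.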

[2] = qHTS assay to identify small molecule antagonists of the retinoid acid receptor (RAR) signaling pathway - cell viability counter screen (AID 1159551); further: nearly all actives have a fitted effect of over 35% in size
Procedure, shortened: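 Following overnight attachment, C3RL4 reporter cells received DMSO-dissolved compounds and then retinol (1 uM final). Six hours later at 37 C, ATP content was measured by CellTiter-Glo luminescence.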

[3] = qHTS assay to identify small molecule antagonists of the estrogen related receptor (ERR) signaling pathway from Tox21 library - cell viability counter screen (AID 1224834); further: nearly all actives have a fitted effect of over 30% in size
Procedure, shortened: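 Viability readout (CellTiter-Fluor fluorescence, 30 min at 37 C) multiplexed with the ERR assay; cells treated 17.5 h at 37 C with compounds delivered in DMSO.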

[4] = qHTS assay to identify small molecule agonists of the constitutive androstane receptor (CAR) signaling pathway - cell viability counter screen (AID 1224836); further: series mostly up to about 92 µM; nearly all actives have a fitted effect of over 45% in size
Procedure, shortened: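 Fluorescence from CellTiter-Fluor indicates live cells after 23 h exposure. The human hepatoma line expresses hCAR and a CYP2B6-2.2kb reporter. Incubation medium contains 0.75 uM PK11195 (final).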

[5] = qHTS assay to identify small molecule antagonists of the constitutive androstane receptor (CAR) signaling pathway - cell viability counter screen (AID 1224837); further: series mostly up to about 92 µM; nearly all actives have a fitted effect of over 45% in size
Procedure, shortened: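 Fluorescence from CellTiter-Fluor served as the viability signal. Human hepatoma HepG2 cells stably bearing hCAR and CYP2B6-2.2kb received compound plus CITCO (50 nM final) for 23 hr.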

[6] = biological target: Nuclear receptor subfamily 1 group I member 3 (Homo sapiens) (UniProt Q14994); assay: qHTS assay to identify small molecule antagonists of the constitutive androstane receptor (CAR) signaling pathway (AID 1224838);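 further: HepG2 cells stably expressing hCAR with CYP2B6 luciferase reporter stimulated by CITCO; nearly all actives have a fitted effect of over 40% in size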; further: potency means the concentration at half of the fitted maximal effect
Procedure, shortened: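 Quantitative HTS in double-stable HepG2-CYP2B6-hCAR cells. After 4 h plating, cells get compound (15 concentrations) and CITCO at 50 nM final, incubate 24 h at 37 C, then ONE-Glo luminescence is read.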

[7] = biological target: Nuclear receptor subfamily 1 group I member 3 (Homo sapiens) (UniProt Q14994); assay: qHTS assay to identify small molecule agonists of the constitutive androstane receptor (CAR) signaling pathway (AID 1224839); further: nearly all actives have a fitted effect of over 15% in size; further: potency means the concentration at half of the fitted maximal effect;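 on activation: HepG2 cells stably carrying human CAR and a CYP2B6 luciferase reporter; series mostly up to about 92 µM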
Procedure, shortened: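 Stable hCAR/CYP2B6-2.2kb HepG2 line in DMEM with 10% FBS; compounds (15 concentrations) and 0.75 uM PK11195 final, 24 h at 37 C/5% CO2, then ONE-Glo luminescence after 30 min.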

[8] = qHTS assay to identify small molecule antagonists of the estrogen related receptor signaling pathway with the pleiotropic PPARgamma coactivator (PGC) from Tox21 10K library - cell viability counter screen (AID 1224840; active means well fitted cell-killing curve with a large enough effect in the repeat runs, not every such curve was filed as active; further: nearly all actives have a fitted effect of over 40% in size)
Procedure, shortened: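 Compounds in DMSO, alongside positive and negative controls, were pinned onto PGC/ERR cells (2,000 per well). Exposure lasted 17.5 hours at 37 C, followed by a 30-minute CellTiter-Fluor incubation and fluorescence reading.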

[9] = biological target: Thyrotropin receptor (Homo sapiens) (UniProt P16473); assay: qHTS assay to identify small molecule agonists of the thyroid stimulating hormone receptor (TSHR) signaling pathway (AID 1224843; calls by dose curve; further: nearly all actives have a fitted effect of over 45% in size)
Procedure, shortened: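 TSHR-HEK293 cells in agonist mode, 30 min room-temperature step, then cAMP measured by competitive HTRF (cAMP-d2 with anti-cAMP cryptate) after 1 h at room temperature. Tested at 15 concentrations in triplicate.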

[10] = qHTS assay to identify small molecule agonists of the hypoxia (HIF-1) signaling pathway - cell viability counter screen (AID 1224844; calls by dose curve; further: nearly all actives have a fitted effect of over 50% in size)
Procedure, shortened: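 Luminescent ATP content (CellTiter-Glo, 30 min, room temperature) served as the viability measure in HRE-bla ME-180 cells exposed to compounds for 17 hrs in low-serum medium (0.5% dialyzed FBS).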

[11] = biological target: Luciferin 4-monooxygenase (Photinus pyralis) (UniProt P08659); assay: qHTS assay to identify small molecule inhibitors of firefly luciferase (AID 1224835); further: series mostly up to about 120 µM; nearly all actives have a fitted effect of over 25% in size
Procedure, shortened: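 Biochemical qHTS: compounds run as interplate titrations against purified firefly enzyme, with D-luciferin and ATP each at its KM concentration. Light output recorded by CCD imaging.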

[12] = qHTS assay to identify small molecule agonists of the estrogen related receptor signaling pathway with the pleiotropic PPARgamma coactivator (PGC) from Tox21 10K library (AID 1224842); further: nearly all actives have a fitted effect of over 15% in size
Procedure, shortened: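 PGC/ERR reporter cell line, 2,000 cells per well, incubated 6 h at 37 C before 23 nL compound in DMSO was added. After 18 h at 37 C, One-Glo luminescence read following 30 min at room temperature.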

[13] = qHTS assay to identify small molecule antagonists of the estrogen related receptor signaling pathway with the pleiotropic PPARgamma coactivator (PGC) from Tox21 10K library (AID 1224841; call rule not given here; further: series mostly up to about 92 µM; actives are mostly falling curves and most rising ones were filed inactive; nearly all actives have a fitted effect of over 50% in size)
Procedure, shortened: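 Compound exposure ran 18 hours at 37 C in PGC/ERR cells (2,000/well) that had first rested 6 hours in a 37 C/5% CO2 incubator. Luciferase activity was then detected with One-Glo after a 30-minute room-temperature step.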

[14] = qHTS assay to identify small molecule agonists of the retinoic acid receptor (RAR) signaling pathway (AID 1159553)
Procedure, shortened: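 Cell line C3RL4, RARE luciferase reporter. Treatment: compounds in DMSO, 6 hr, 37 C, 5% CO2, after overnight plating. Detection: luminescence, 30 min RT after reagent.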
On the % scale 0 is the no-effect control and ±100 the full control effect.

Thyrotropin receptor (Homo sapiens), sequence (P16473 whole entry, looked up): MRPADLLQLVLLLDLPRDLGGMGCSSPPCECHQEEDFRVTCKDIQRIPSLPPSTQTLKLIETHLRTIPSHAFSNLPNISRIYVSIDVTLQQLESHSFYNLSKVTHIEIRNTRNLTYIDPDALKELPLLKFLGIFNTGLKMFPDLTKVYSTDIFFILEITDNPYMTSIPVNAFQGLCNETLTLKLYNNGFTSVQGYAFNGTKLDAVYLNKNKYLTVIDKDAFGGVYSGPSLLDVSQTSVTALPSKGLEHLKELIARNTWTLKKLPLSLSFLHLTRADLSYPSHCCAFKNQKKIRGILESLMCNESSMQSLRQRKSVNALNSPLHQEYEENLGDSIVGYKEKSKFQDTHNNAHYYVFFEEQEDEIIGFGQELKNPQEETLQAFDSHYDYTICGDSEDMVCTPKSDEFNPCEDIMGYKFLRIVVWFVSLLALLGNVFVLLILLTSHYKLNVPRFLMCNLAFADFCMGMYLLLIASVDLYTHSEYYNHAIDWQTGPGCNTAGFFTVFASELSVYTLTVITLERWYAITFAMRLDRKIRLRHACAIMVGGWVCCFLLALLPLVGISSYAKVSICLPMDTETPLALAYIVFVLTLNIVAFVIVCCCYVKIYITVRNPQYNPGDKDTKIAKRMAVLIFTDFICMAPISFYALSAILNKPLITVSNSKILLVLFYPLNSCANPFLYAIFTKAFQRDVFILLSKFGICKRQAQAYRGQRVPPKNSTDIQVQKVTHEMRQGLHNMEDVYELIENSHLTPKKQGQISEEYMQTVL
Luciferin 4-monooxygenase (Photinus pyralis), sequence (P08659 whole entry, looked up): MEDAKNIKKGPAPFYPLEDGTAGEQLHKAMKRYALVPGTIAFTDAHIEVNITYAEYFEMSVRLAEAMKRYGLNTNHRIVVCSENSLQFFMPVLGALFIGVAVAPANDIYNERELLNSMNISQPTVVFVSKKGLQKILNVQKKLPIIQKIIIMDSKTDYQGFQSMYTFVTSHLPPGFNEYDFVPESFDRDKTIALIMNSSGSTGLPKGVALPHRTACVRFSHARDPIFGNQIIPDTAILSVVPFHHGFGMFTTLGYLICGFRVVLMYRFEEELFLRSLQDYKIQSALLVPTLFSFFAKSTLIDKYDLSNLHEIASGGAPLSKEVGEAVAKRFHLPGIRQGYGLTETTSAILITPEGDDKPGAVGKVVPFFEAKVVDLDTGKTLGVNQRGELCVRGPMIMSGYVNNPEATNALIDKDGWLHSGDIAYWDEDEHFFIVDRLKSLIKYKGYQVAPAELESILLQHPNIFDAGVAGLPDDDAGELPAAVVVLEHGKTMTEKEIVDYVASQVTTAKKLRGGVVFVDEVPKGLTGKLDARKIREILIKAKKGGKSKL
Nuclear receptor subfamily 1 group I member 3 (Homo sapiens), sequence (Q14994 whole entry, looked up): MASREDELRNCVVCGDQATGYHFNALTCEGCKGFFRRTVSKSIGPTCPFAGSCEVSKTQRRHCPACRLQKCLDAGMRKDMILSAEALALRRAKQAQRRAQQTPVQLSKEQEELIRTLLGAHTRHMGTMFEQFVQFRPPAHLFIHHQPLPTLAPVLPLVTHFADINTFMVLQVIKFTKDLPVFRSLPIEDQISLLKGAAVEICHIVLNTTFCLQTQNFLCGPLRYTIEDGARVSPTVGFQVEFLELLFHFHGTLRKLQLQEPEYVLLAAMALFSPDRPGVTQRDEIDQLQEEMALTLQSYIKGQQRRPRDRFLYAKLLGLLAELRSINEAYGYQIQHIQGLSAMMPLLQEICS

CCOC(=O)c1cccnc1
inactive: Potency [1] | Potency [2] | Potency [3] | Potency [4] | Potency [5] | Potency [6] | Potency [7] | Potency [8] | Potency [9] | Potency [10]

CCCCCCCN
inactive: Potency [1] | Potency [2] | Potency [3] | Potency [11] | Potency [4] | Potency [5] | Potency [6] | Potency [7] | Potency [8] | Potency [9] | Potency [10]

Nc1cccc(S(=O)(=O)c2cccc(N)c2)c1
inactive: Potency [1] | Potency [2] | Potency [3] | Potency [4] | Potency [5] | Potency [6] | Potency [7] | Potency [8] | Potency [12] | Potency [9] | Potency [10]

CCCCC(CC)COC(=O)CCCCCCCCC(=O)OCC(CC)CCCC (configuration not stated)
inactive: Potency [1] | Potency [2] | Potency [3] | Potency [11] | Potency [4] | Potency [5] | Potency [6] | Potency [7] | Potency [8] | Potency [12] | Potency [9] | Potency [10]

Brc1c2ccccc2cc2ccccc12
inactive: Potency [2] | Potency [3] | Potency [4] | Potency [5] | Potency [6] | Potency [8] | Potency [9] | Potency [10]
active: Potency [1] 35 µM | Potency [7] 55 µM

NC(=O)C(c1ccccc1)(c1ccccc1)[C@@H]1CCN(CCc2ccc3c(c2)CCO3)C1
inactive: Potency [1] | Potency [2] | Potency [3] | Potency [11] | Potency [4] | Potency [5] | Potency [8] | Potency [12] | Potency [9] | Potency [10]

CN(C)CCN(Cc1ccccc1)c1ccccn1
inactive: Potency [1] | Potency [2] | Potency [3] | Potency [11] | Potency [4] | Potency [5] | Potency [8] | Potency [9]

CC1=CC=C(C(C)C)CC1
inactive: Potency [1] | Potency [2] | Potency [3] | Potency [11] | Potency [4] | Potency [5] | Potency [6] | Potency [7] | Potency [8] | Potency [10]

CC[N+]1(CC)CCC(=C(c2ccccc2)c2ccccc2)C1C (configuration not stated)
inactive: Potency [1] | Potency [2] | Potency [3] | Potency [11] | Potency [4] | Potency [5] | Potency [6] | Potency [7] | Potency [8] | Potency [9] | Potency [10]

COC(=O)c1ccc(I)cc1S(=O)(=O)NC(=O)Nc1nc(C)nc(OC)n1
inactive: Potency [1] | Potency [2] | Potency [3] | Potency [11] | Potency [4] | Potency [5] | Potency [6] | Potency [7] | Potency [8] | Potency [9] | Potency [10]

CC(=O)c1cccc([N+](=O)[O-])c1
inactive: Potency [1] | Potency [2] | Potency [3] | Potency [11] | Potency [4] | Potency [5] | Potency [6] | Potency [7] | Potency [8] | Potency [10]

CC(CSC(=O)c1ccccc1)C(=O)N1C[C@@H](Sc2ccccc2)C[C@H]1C(=O)O (some centres not stated)
inactive: activity change, negative = cytotoxicity [1] -1.14% [at 15.8 µM] | activity change, negative = cytotoxicity [2] -2.34% [at 19 µM] | viability change, negative = cytotoxic [3] 7.27% [at 19 µM] | activity change, negative = inhibition [11] 0.3% [at 23.6 µM] | viability change, negative = cytotoxic [4] 5.15% [at 19 µM] | activity change, negative = cytotoxicity [5] 0% [at 19 µM] | viability change, negative = cytotoxic [8] 17.4% [at 19 µM] | activation [12] 0.512% [at 19 µM] | activation [9] -0.691% [at 19 µM] | activity change, negative = cytotoxicity [10] -3.08% [at 15.8 µM]

COS(=O)(=O)C(F)(F)F
inactive: Potency [1] | Potency [2] | Potency [3] | Potency [11] | Potency [4] | Potency [5] | Potency [6] | Potency [7] | Potency [8] | Potency [9] | Potency [10]

Cc1cccc(C)c1NC(=O)CN(CC(=O)O)CC(=O)O
inactive: Potency [1] | Potency [2] | Potency [3] | Potency [11] | Potency [4] | Potency [5] | Potency [6] | Potency [7] | Potency [8] | Potency [9] | Potency [10]

OC[C@H]1O[C@@H](OCCc2ccc(O)cc2)[C@H](O)[C@@H](O)[C@@H]1O
inactive: Potency [1] | Potency [2] | Potency [3] | Potency [11] | Potency [4] | Potency [5] | Potency [6] | Potency [7] | Potency [8] | Potency [13] | Potency [10]

NCC(=O)CCC(=O)O
inactive: Potency [1] | Potency [2] | Potency [3] | Potency [11] | Potency [4] | Potency [5] | Potency [8] | Potency [9] | Potency [10]

CNC(=O)CN(CCN(CCN(CC(=O)[O-])CC(=O)NC)CC(=O)[O-])CC(=O)[O-].O.[Gd+3]
inactive: Potency [1] | Potency [2] | Potency [3] | Potency [11] | Potency [4] | Potency [5] | Potency [6] | Potency [7] | Potency [8] | Potency [10]

Clc1ccc(Cn2c(CN3CCCC3)nc3ccccc32)cc1
inactive: Potency [1] | Potency [2] | Potency [14] | Potency [11] | Potency [4] | Potency [8] | Potency [9] | Potency [10]
active: Potency [6] 11.9 µM | Potency [7] 11.9 µM

CCCCCCCCCOS(=O)(=O)O
inactive: Potency [1] | Potency [2] | Potency [3] | Potency [11] | Potency [4] | Potency [5] | Potency [6] | Potency [7] | Potency [8] | Potency [9] | Potency [10]

CC(C)(CO)[N+](=O)[O-]
inactive: Potency [1] | Potency [2] | Potency [3] | Potency [11] | Potency [4] | Potency [5] | Potency [6] | Potency [7] | Potency [8] | Potency [10]

From PubChem BioAssay (Tox21)
